Experimental data taken from PubChem BioAssay AID1490 (National Center for Advancing Translational Sciences (NCATS), 2009).
Where “and” joins values, the source holds several entries; their conditions need not be identical. Equal values may be shown once. The campaign covered roughly 310,000 compounds. About 11,000 (3.5%) were called active. Another 4% or so got no clear call; they are omitted. The call rests on the fitted dose curve; in most records, active means well fitted inhibition curve with a large enough effect; inconclusive means small, poorly fitted or top-dose-only effect, or another doubt; inactive means no such curve, though single readings can be large or run the other way. The sample as a whole holds a higher share of actives than the screen did.

Molecular target: 4'-phosphopantetheinyl transferase ffp (Bacillus subtilis) (UniProt Q9F4F7)
Test: qHTS Assay for Inhibitors of Bacillus subtilis Sfp phosphopantetheinyl transferase (PPTase);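 further: the enzyme is Sfp with the accession as filed and its product quenches rhodamine fluorescence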;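 on Largest response in the series, negative = inhibition: 0% = enzyme reaction without inhibitor and -100% = no enzyme wells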
Conditions: Biochemical Sfp PPTase activity
How it was run: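 Compounds were incubated with enzyme (final 15 nM) for 15 min at room temperature before substrate addition started the reaction. Fluorescence at 525 nm excitation, 598 nm emission was recorded immediately and after 30 minutes.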
Potency means the concentration at half of the fitted maximal effect.

Largest response in the series, negative = inhibition, inactive:
COc1ccc(CNC(=O)c2cc(C(=O)C3CC3)c[nH]2)cc1 19.2%
CCC(C)(C)NC(=O)C1c2ccccc2Oc2ccccc21 14.9%
COc1ccc2c(c1)c1nc3n(c(=O)c1n2CC(=O)Nc1ccccc1)CCS3 1.1%
O=C(CCCN1C(=O)/C(=C/c2cccs2)SC1=S)Nc1ccc(O)cc1 -1.57%
C=C1C(=O)C23C(O)C1CCC2[C@]12COC3(O)C(O)C1C(C)(C)CC[C@H]2O (some centres undefined) -81.1%
COc1cccc(/C=C2\C=C(c3ccc(C)cc3)OC2=O)c1OC(C)=O -6.33%
COc1cc(CN2CCCN(C)CC2)c([N+](=O)[O-])cc1OC 5.29%
CCOC(=O)CSc1nccc(N(C)C)c1C#N -4.04%
COc1ccc(CCNC(=O)CCCCCNC(=O)N2CCn3c2nc2ccccc23)cc1OC 4.84%
S=C(NCCc1ccccc1)N1CCCCC1 5.57%
CC(=O)N1CCN(C(=O)C2(NC(=O)Nc3ccc(C)cc3)CCCCC2)CC1 14.1%
COc1cccc(CNC(=O)CCCC(=O)Nc2cccc([N+](=O)[O-])c2)c1 4.84%
Cc1ccc(/C=N/NC(=O)c2cc3ccccc3cc2O)o1 13.6%
CCOC(=O)C1=C(CN2CCc3ccccc32)NC(=O)NC1c1ccc(Cl)cc1 (centres undefined) -11.6%
CC(=O)N1CCN(CC(=O)Nc2ccc(C)c(F)c2)CC1 -24.9%
O=C1CC(N2CCN(c3ccc(F)cc3)CC2)C(=O)N1c1ccccc1 (centres undefined) 0.505%
COCCn1c(N)c(NCc2ccccc2)c(=O)[nH]c1=O -5.84%
COc1ccc(-c2oc3ncnc(NCCCO)c3c2-c2ccc(OC)cc2)cc1 -12.6%
COc1cccc(C(=O)NNS(=O)(=O)c2ccc(F)cc2)c1 -4.08%
Cc1ccc(S(=O)(=O)c2c[nH]c3ccc(C)cc3c2=O)cc1 18.3%
COc1cc(OC)cc(C(=O)Nc2nnc(SCC(=O)NCC3CCCO3)s2)c1 (centres undefined) -4.79%
COc1cc(CN2CC(C)CC(C)C2)cc([N+](=O)[O-])c1O (centres undefined) -8.11%
CCc1ccc(CN(C)C(=O)C2CCC(=O)N(Cc3cccc(OC)c3)C2)nc1 (centres undefined) 14.7%
CCOC(=O)C1=C(c2ccccc2)NC(=O)NC1c1cc(OCC)c(O)c([N+](=O)[O-])c1 (centres undefined) 10.9%
O=C(NNC(=S)Nc1ccc(Br)cc1Cl)c1ccco1 12.1%
O=[N+]([O-])c1cccc2ncccc12 8.82%
CC(=O)N1CCN(c2ccccc2NC(=S)NC(=O)c2cc3ccccc3o2)CC1 7.22%
CCS(=O)(=O)Nc1ccc(C(=O)NCCSc2ccccc2)cc1 22%
CC1CCCC(C)N1C(=O)CSc1nnnn1C1CCCC1 (centres undefined) 18.7%
Cn1c(SCc2c(F)cccc2Cl)nnc1-c1cnccn1 -5.8%
CCN1CCN(C(=O)C2CCN(S(=O)(=O)c3cc(Cl)ccc3Cl)CC2)CC1 7.6%
c1ccc(NCc2cccc3ccccc23)nc1 -7.37%
O=c1c2cc(Br)ccc2nc(-c2cccc(Cl)c2)n1O 10.6%
CC(C)NS(=O)(=O)c1ccc(OCC(=O)NC2CCCCCC2)cc1 6.32%
COc1ccc(NC(=O)CSc2nc(SC)ns2)c(OC)c1 8.6%
C=CCn1c(=S)[nH]c2nc3c(cc2c1=O)COC(C)(C)C3 -7.89%
C/C(=N/NC(=O)c1ccn(C)n1)c1ccncc1 5.8%
O=C(N/N=C/c1ccccn1)c1cccc(NC(=O)c2ccc(Cl)cc2)c1 10.1%
Nc1ccccc1SCc1cc([N+](=O)[O-])cc2c1OCOC2 -29.9%
CCn1c(SCC(=O)c2ccc3ccccc3c2)nnc1-c1cccs1 -21.9%
COc1ccc(C(=O)COC(=O)Cn2cnc3c2c(=O)n(C)c(=O)n3C)c(OC)c1 2.93%
O=C(NCCc1ccccc1)c1ccc2c(c1)N(Cc1ccccc1)CCS2 5.03%
NCCCNCCCCN(CCCN)/[N+]([O-])=N/O -7.71%
Cc1ccc(C(=O)CNc2ccc(F)cc2)cc1 -8.3%
COc1ccc(C(=O)c2c(C)c(CCC#N)n3ccccc23)c(OC)c1 0.761%
Cc1ccc(OCc2nc3ccccc3n2C)cc1 16.9%
COc1ccc(CNc2ncncc2-c2ccccc2C)c(OC)c1 -23.8%
CCOC(=O)c1sc2nc(CSc3ccccc3)[nH]c(=O)c2c1C 1.58%
CN(C(=O)COC(=O)c1nc(Cl)ccc1Cl)C1CCS(=O)(=O)C1 (centres undefined) 11%
O=C(N/N=C/c1cccc(Br)c1)c1ccc(N2CCCC2=O)cc1 2.98%
Cc1ccc2cccc(OCCCOc3ccccc3CO)c2n1 13.6%
CCc1ccccc1NC(=O)[C@@H]1CCC(=O)N1C1OC(=O)c2c1ccc(OC)c2OC (some centres undefined) 9.06%
Cc1ccc(CC2CC(=O)N(c3nc(C)cc(C)n3)C2=O)cc1 (centres undefined) 0.267%
CCOc1ccc(S(=O)(=O)N2CCC(c3ccccc3)CC2)cc1C(=O)O 13.6%
Cc1ccc(C(=O)N/C(=C\c2ccc(F)cc2)C(=O)NCCN2CCOCC2)cc1 8.47%
C=CCOC(=O)NC(c1ccc(F)c(F)c1)C(C(=O)COC)C(=O)OC (centres undefined) -7.09% and 12.8%
COc1ccc(CNS(=O)(=O)c2cc(-c3cc(C)no3)ccc2C(C)C)cc1 7.48%
COc1ccc(CN2CCNC(=O)C2CC(=O)NCc2cn[nH]c2-c2ccccc2)c(F)c1 (centres undefined) 15.4%
Cc1cc(C)c(OCC(=O)N/N=C/c2ccco2)c(C)c1 2.54%
COc1ccc(CNc2ncncc2-c2ccccc2OC)c(OC)c1 -6.24%
CC(=O)c1cc(C#N)c(N2CCCCC2)nc1C 10.1%
C=CCn1c(CNC(=O)c2ccco2)nnc1SCC(=O)c1ccc(OC)cc1 17.3%
Cc1ccc(-c2nn(-c3ccccc3)cc2/C=C/C(=O)Nc2cccc(S(N)(=O)=O)c2)cc1 12.2%
COc1ccc2c(C(=O)c3ccc(C)cc3)n(CCC(N)=O)[n+]([O-])c2c1 -4.94%
O=C(O)c1cc([N+](=O)[O-])c(Nc2cccc3ccccc23)c([N+](=O)[O-])c1 -7.55%
O=C(Cn1nc(C(=O)O)c2ccccc2c1=O)Nc1ccc(F)cc1 1.99%
Cc1n[nH]c(=O)nc1N/N=C/c1cccs1 4.06%
C=CCNc1nnc(C)c2ccccc12 4.78%
c1ccc2cc3c(NCCN4CCOCC4)ccnc3cc2c1 -20.1%
CCNC(=O)N1CCCC(C(=O)c2ccc(-c3ccccc3)cc2)C1 (centres undefined) 4.19%
O=C(CCCC(=O)N1CCN(c2cccc(Cl)c2)CC1)c1ccccc1 -3.1%
Cc1nc(NC(=O)c2ccc3c(c2)OCCO3)ccc1Br -0.776%

Potency, active:
CCOc1ccc(N2C(=O)/C(=C/c3ccc(C)o3)N(C)C2=S)cc1 3.98 µM
COc1ccccc1C(=O)NN1C(=O)C2C3C=CC(O3)C2C1=O (centres undefined) 56.2 µM
Cc1cccc(CNc2ccnc(-c3cccnc3)n2)c1 79.4 µM
O=C1CC(Sc2ncn[nH]2)C(=O)N1c1ccccc1 (centres undefined) 56.2 µM
Cc1ccc(-n2c(N)c(C(=O)N3CCOCC3)sc2=S)c(C)c1 28.2 µM
O=c1[nH]c2ccccc2n2c(-c3ccccc3)nnc12 1.26 µM
CCN1CCN(CCNC(=O)c2ccc(/C=C3/Sc4ccccc4N(Cc4cccc(C)c4)C3=O)cc2)CC1 39.8 µM
COC(=O)COc1ccc2c(c1C)O/C(=C\c1ccco1)C2=O 50.1 µM
CCOc1cc2[nH]c(=S)n(CCCN3CCCC3=O)c(=O)c2cc1OCC 56.2 µM
CCC(CC)c1nnc(NC(=O)C2CCN(C(=O)c3ccco3)CC2)s1 39.8 µM
Cc1ccc(C)c(NC(=S)NNC(=S)Nc2ccc(C(C)C)cc2)c1 4.47 µM
O=C(CN1CCN(c2ccc(O)cc2)CC1)NC1CCCc2ccccc21 (centres undefined) 17.8 µM
COc1cc(C2CC(=O)N3CN(Cc4ccccc4)CSC3=C2C#N)ccc1OCc1ccccc1 (centres undefined) 3.55 µM
Cc1ccccc1NC(=O)CN1C(=O)N/C(=C\c2cccn2-c2cccc(C(=O)O)c2)C1=O 20 µM
O=Cc1c(Nc2ccccc2Cl)nc2ccccn2c1=O 31.6 µM
CCn1c2ccccc2c2cc(NC(=O)Nc3ccc([N+](=O)[O-])cc3C)ccc21 56.2 µM
CN(C)CCCN(C(=O)c1ccc(S(=O)(=O)N2CCCc3ccccc32)cc1)c1nc2ccc(F)cc2s1 56.2 µM
